Among all 2,200 compounds or so, about 1,200 (55%) were called active. The set was probably picked from earlier hits. Some of the results follow. A number with no mark means an inactive call. The limit is not given here; nearly all actives have IC50 up to about 92 µM.
assay: counter assay for TAg ATPase ADP read-out – biochemical, ADP-Hunter, fluorescence, counter-screen (AID 2501); settings: series mostly up to 100 µM; inhibition: at the top concentration;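 also: purified T antigen ATPase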;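 as to inhibition: 0% = enzyme with vehicle and 100% = reference inhibitor wells; higher means more inhibition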

Structure (SMILES)	inhibition	IC50
CN(C)c1ccc(NC(=O)c2ccc3nc[nH]c3c2)cc1	–	3.67 µM (active)
CCCn1c(SCC(=O)N2CCCC(C)C2)nnc1-c1ccccn1 (stereo not given)	-17.7%	–
C/C(=N\NC(=O)CCC(=O)Nc1ccc(C)c(C)c1)c1cccs1	-20.1%	–
O=C(O)c1ccccc1C(=O)NC1=NN(c2ccccc2)CC1	–	12.1 µM (active)
CSc1nnc(-c2ccc(O)cc2)n1C	–	27.5 µM (active)
COc1cc(SC#N)ccc1N=Cc1c(C)[nH]n(-c2ccc(C)cc2)c1=O	6.95%	–
Fc1cccc(Cl)c1Cn1nnc(-c2ccc(N3CCOCC3)cc2)n1	-16.8%	–
Cc1ccc2c(c1)C1C=CCC1C(C(=O)O)N2 (stereo not given)	-35.9%	–
O=C(c1ccco1)N1CCN(C(=S)Nc2ccc(F)c(Cl)c2)CC1	–	39.5 µM (active)
FC(F)(F)c1ccc(Cl)c(-n2c(-c3cc(-c4ccco4)[nH]n3)n[nH]c2=S)c1	8.69%	–
O=C(c1ccccc1)N1CCN(c2ccc(NCc3ccc4c(c3)OCO4)cc2)CC1	–	5.7 µM (active)
COC(=O)C1=C(O)/C(=C\c2ccc(O)c(OC)c2)N=C1C	–	3.81 µM (active)
O=C1NC(=O)C(c2ccccc2[N+](=O)[O-])=C1Nc1ccc(O)c(Cl)c1	–	11.8 µM (active)
Nc1c(C(=O)NC2CC2)sc2nc3c(c(-c4ccco4)c12)CC/C3=C/c1ccco1	25.9%	–
O=S(=O)(Nc1cccc(C(F)(F)F)c1)c1cnc[nH]1	10.2%	–
Cc1c(N=C2NC(=O)/C(=C/c3ccc(O)cc3)S2)c(=O)n(-c2ccccc2)n1C	–	10 µM (active)
COc1ccc(NC2SC(=O)N(C)C2=O)cc1 (stereo not given)	–	91 µM (active)
CN1c2ccc(C=O)c3c(C=O)ccc(c23)N(C)C1(C)C	–	17.5 µM (active)
Oc1cccc(/C=N/NC(=S)NCCN2CCOCC2)c1O	–	7.38 µM (active)
O=[N+]([O-])c1c(NCCO)cc(Sc2nc3ccccc3s2)c2nonc12	-15.8%	–
NC(=O)N/N=C/c1ccc(N2CCOCC2)s1	–	10.7 µM (active)
COc1ccc(N=Cc2c[nH][nH]c2=O)cc1	–	9.97 µM (active)
Cc1ccc(-c2nc(CN(Cc3cnn(C)c3)C(C)C)c(C)o2)o1	-4.39%	–
O=C(Nc1ccc(Cl)c(Cl)c1)Oc1ccc(NC(=O)c2ccco2)cc1	–	23.2 µM (active)
COc1ccc(NC(=O)CSc2nc(NS(=O)(=O)c3ccc(C)cc3)cc(=O)[nH]2)cc1	-7.59%	–

Structure (SMILES)	inhibition	IC50
c1ccc(CNc2ncnc3ccccc23)cc1	–	4.18 µM (active)
COc1ccccc1/C=C/C=N/NC(=O)c1cc(-c2ccco2)[nH]n1	-4.87%	–
COc1cc(Cn2nnc3ccccc32)ccc1O	–	3.65 µM (active)
O=C(N/N=C/c1c[nH]c2ccccc12)c1ccc(O)c(O)c1	–	7.17 µM (active)
O=C1CNC(=S)N1CCc1ccc(O)c(O)c1	–	10.7 µM (active)
O=C(NCCO)Nc1ccc2nc(-c3ccco3)c(-c3ccco3)nc2c1	-158%	–
Cc1cccc(C(=O)Nc2ccc(O)cc2)c1	–	4.37 µM (active)
CC(=O)Nc1cccc(C(=O)OCC(=O)Nc2nnc(-c3ccccc3)o2)c1	24.2%	–
Cc1sc2nc(CSCC(=O)N(C)CC(=O)Nc3ccc(F)cc3)[nH]c(=O)c2c1C	-7.23%	–
CC(C)C1Cc2c(sc3c2c(=O)n(-c2ccccc2)c2n[nH]c(=S)n32)CO1 (stereo not given)	–	21.9 µM (active)
CN(CCc1cn[nH]c1)Cc1nc(Cc2ccccc2F)no1	-12.4%	–
CCC(=O)NC(C)C(c1cccs1)N1CCN(c2ccccc2)CC1 (stereo not given)	1.69%	–
CCn1c(SCC(=O)c2ccc(O)c(O)c2)nnc1-c1ccccc1OC	–	3.84 µM (active)
C[C@]12CC[C@@H]3c4cc(O)c(O)cc4CC[C@H]3[C@@H]1CC[C@@H]2O	12.5%	–
C/C(CC(=O)Nc1ccc(N(C)C)cc1)=N\NC(=O)c1cnccn1	–	3.36 µM (active)
Cc1cc(C)cc(-n2nnc(C(=O)NCc3ccccc3)c2N)c1	-17.4%	–
Oc1ccc2c(c1)oc1cc(O)ccc12	–	4.05 µM (active)
COc1cc(-c2nnc(SCc3cc(=O)oc4cc(O)c(O)cc34)o2)cc(OC)c1OC	–	11.6 µM (active)
O=C(CC1SC(=O)N(c2ccccc2)C1=O)Nc1cccc2ccccc12 (stereo not given)	13.9% [at 50 µM]	–
CCOC(=O)c1c(NC(=O)c2ccc(S(=O)(=O)N(C)CC3CCCO3)cc2)sc2c1CC(C)(C)NC2(C)C (stereo not given)	0.64%	–
COc1ccc(-c2csc(NNC3=NCCCCC3)n2)cc1	–	40 µM (active)
COc1cc(/C=N/NC(=O)CC2C(=O)NN=C2C)ccc1O (stereo not given)	–	5.63 µM (active)
Cc1sc(NC(=O)C2C3CCC(O3)C2C(=O)O)c(C(=O)OC(C)C)c1-c1ccc(Cl)cc1 (stereo not given)	3.87%	–
O=S(=O)(NC1=NCCCCC1)c1ccc2sc(NS(=O)(=O)c3ccc4ccccc4c3)nc2c1	26.5%	–
C=CCN(c1ccc(C(=O)Nc2cccc([N+](=O)[O-])c2)cc1)S(C)(=O)=O	-6.02%	–

From PubChem BioAssay AID2501 (Southern Research Specialized Biocontainment Screening …, 2010)
